Bioassay records (PubChem)
Sampled rows, rich in hits. Any-hit rate of the full collection: about 2.4%.
Epigenetic derep: derepresses silenced GFP reporter in murine cells; Potency, µM (titrated, usually from 53.9 µM), for the others: top-dose GFP activation, hits mostly activators; AID 1865; murine LDR cells, GFP reporter derepression, 30 h; hit rate 0.2% among 280,000; note: % of control where 0% means no effect; nearly all actives have a fitted effect of over 60% in size
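GFP-positive cell count by laser-scanning cytometry (objects 20–120 um) after 30 h, 37 C compound exposure of murine LDR cells; reporter is CMV-GFP integrated at a silenced locus, inducible by HDAC or DNMT inhibitors.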
A549 viability: A549 cytotoxicity, counter-screen for Nrf2 inhibitors; A549 ARE-Fluc cells, CellTiter-Fluor viability, 18-24 h; Potency, µM (series often up to 46 µM), for the others: at the top dose activity change, negative = cytotoxicity, usual class: inhibitors; hit rate 0.16% among 390,000; note: % is set by controls: 0 for no effect and ±100 for the full control effect
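A549 ARE-Fluc cells in 5% FBS OPTI-MEM, 5000 cells/well, rested 2 h then exposed to compounds in concentration-response for 18-24 h at 37 °C. Viability by CellTiter-Fluor fluorescence (Ex 405/Em 525) after 30 min; luciferase luminescence (BugLite, 15 min, RT) read afterwards.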
PINK1 modulator: changes PINK1 expression; Potency, µM (series often up to 76.6 µM), without a hit: at the top dose activation (PINK1 increase), hits mostly activators; PINK1 immunofluorescence, high-content cytometry, 24 h; hit rate 0.2% among 410,000; AID 624263; active = well fitted activation curve with a large enough effect; inconclusive = small, poorly fitted or top-dose-only effect; cell line not stated here; note: % of control where 0% means no effect; nearly all actives have a fitted effect of over 65% in size
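Readout is PINK1 immunofluorescence, quantified alongside mitochondrial, cell and nuclear markers by laser-scanning microplate cytometry. Cells from a stable line were exposed to compound titrations (5 concentrations) for 24 hours, with CCCP controls.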
Nrf2 activator: activators of Nrf2 (ARE) signaling; AREc32 ARE-luciferase reporter (MCF7-derived line), luminescence, 24 h; Potency, µM (doses to about 46.1 µM), for the others: at the highest dose activation, usual class: activators; hit rate 0.31% among 410,000; note: % of control where 0% means no effect; nearly all actives have a fitted effect of over 65% in size
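ARE-driven firefly luciferase activity in AREc32 cells measured after a 24 hr compound exposure at 37 deg C, using Steady-Glo reagent and a 30 min room-temperature hold.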
Nrf2 block: Nrf2 pathway inhibition. hit rate 2.1% among 360,000. A549 ARE-Fluc reporter, luciferase luminescence, 18-24 h. Potency, µM (series often up to 46 µM), without a hit: top-dose activity change, negative = inhibition, usual class: inhibitors. AID 504444; note: % is set by controls: 0 for no effect and ±100 for the full control effect; nearly all actives have a fitted effect of over 60% in size
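Nrf2 function is reported as luminescence of an ARE-controlled luciferase in A549 cells. Compounds were tested at several concentrations, and a CellTiter-Fluor read on the same wells flagged cytotoxicity.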
Active calls of the source: *; [ ] = dose if it differs, or a comment. Unless noted, calls come from the whole dose curve; as a rule, active = well fitted curve in the direction sought with a large enough effect; inconclusive = small, poorly fitted or top-dose-only effect, or another doubt; inactive = no such curve, though single readings can be large; an effect the other way counts as inactive or inconclusive. Potency is the fitted concentration of half-maximal effect.

How did c1ccc2c(c1)nnn2-c1ncnc2sccc12 do in these assays?
Epigenetic derep: -1%; A549 viability: 1%; PINK1 modulator: -2%; Nrf2 activator: 4µM*; Nrf2 block: inconclusive

What do the screens show for `Cc1ccc(Cn2ccc(NC(=O)c3cc(-c4ccc(Cl)cc4)on3)n2)cc1`?
Epigenetic derep: 0%; A549 viability: 0%; PINK1 modulator: 4%[38.3 µM]; Nrf2 activator: -1%

Results for COc1ccc(CCNc2oc(-c3ccc(OC)c(OC)c3)nc2C#N)cc1 ?
Epigenetic derep: -3%; A549 viability: -9%; PINK1 modulator: -2%[38.3 µM]; Nrf2 activator: 1%; Nrf2 block: 23µM*

Results for Cc1ccc(-c2noc(-c3ccc(N4CCOCC4)c([N+](=O)[O-])c3)n2)cc1 ?
Epigenetic derep: 5%; A549 viability: 2%; PINK1 modulator: 1%; Nrf2 activator: 0%; Nrf2 block: 18%

What do the screens show for `CN(Cc1nccs1)c1ncnc2ccc(-c3ccc4c(c3)OCO4)cc12`?
A549 viability: 1%; Nrf2 block: -16%

How did Nc1nc(-c2ccco2)nn1C(=O)c1ccccc1Cl do in these assays?
Epigenetic derep: 1%; A549 viability: -1%; PINK1 modulator: 0%; Nrf2 activator: 0%; Nrf2 block: 1.8µM*

Results for CCc1cccc2c(-c3ccc(F)cc3)nc(SCC(=O)Nc3ccccc3)nc12 ?
Epigenetic derep: -2%; A549 viability: 9%; PINK1 modulator: 0%; Nrf2 activator: 0%; Nrf2 block: 19%

How did O=C(c1ccc2c(=O)n(-c3ccccc3)c(=S)[nH]c2c1)N1CCCCC1 do in these assays?
Epigenetic derep: -1%; A549 viability: -3%; PINK1 modulator: 2%; Nrf2 activator: 0%; Nrf2 block: 7.3µM*

Results for O=S(=O)(Nc1cccc2cccnc12)c1ccc(Br)cc1 ?
A549 viability: inconclusive; Nrf2 block: 8.2µM*

How did N#C/C(=C\c1ccccn1)c1nc2ccccc2s1 do in these assays?
Epigenetic derep: inconclusive; A549 viability: -1%; PINK1 modulator: inconclusive; Nrf2 activator: 18µM*; Nrf2 block: inconclusive

Results for Cn1nc(C(C)(C)C)cc1C(=O)O ?
Epigenetic derep: 0%; A549 viability: 1%; PINK1 modulator: 5%; Nrf2 activator: 1%; Nrf2 block: 3%

How did O=C(NCCc1nc2ccccc2n1Cc1ccccc1)c1ccco1 do in these assays?
Epigenetic derep: -1%; A549 viability: -2%; PINK1 modulator: 2%; Nrf2 activator: 16%; Nrf2 block: 3%

Results for COc1cc(C=O)ccc1OCCCOc1ccccc1C(=O)O ?
Epigenetic derep: 7%; A549 viability: 11%; PINK1 modulator: 0%; Nrf2 activator: -2%; Nrf2 block: 8.2µM*

How did COc1cc(CNc2ccc(N3CCN(C(C)=O)CC3)cc2)ccc1OCc1ccc(F)cc1 do in these assays?
Epigenetic derep: 5%; A549 viability: -19%; PINK1 modulator: -2%; Nrf2 activator: 13%; Nrf2 block: 16µM*

What do the screens show for `COc1ccc(S(=O)(=O)N(CC(=O)Nc2cccc(C(F)(F)F)c2)c2ccc(C)cc2)cc1`?
Epigenetic derep: 0%; A549 viability: -3%; PINK1 modulator: 2%; Nrf2 activator: 4%; Nrf2 block: inconclusive

How did Cc1ccc(Cn2ccc(NC(=O)c3cc(-c4cccc(Cl)c4)on3)n2)cc1 do in these assays?
Epigenetic derep: -1%; A549 viability: inconclusive; PINK1 modulator: 9%; Nrf2 activator: 0%; Nrf2 block: 21µM*

Results for CC1CCC(C(=O)NC(C(=O)OCC(=O)c2ccccc2)C(C)C)CC1 (configuration not stated) ?
Epigenetic derep: -1%; A549 viability: -12%; PINK1 modulator: 3%; Nrf2 activator: -1%; Nrf2 block: 16µM*

What do the screens show for `Cc1cnc(-n2ncc(C(=O)N(C)C3CCOC3)c2-c2cccs2)nc1-c1ccc(F)cc1` (configuration not stated)?
PINK1 modulator: 0%

Results for COc1ccc2c(c1)c1c(c(=O)n(-c3ccc(OC)c(OC)c3)c(=O)n1CC(=O)N1CCCC1)n2C ?
Epigenetic derep: -1%; A549 viability: 4%; PINK1 modulator: 1%; Nrf2 activator: -1%; Nrf2 block: 9%

How did CCCCC#CC1C=CC(OC(C)=O)C(COC(C)=O)O1 (configuration not stated) do in these assays?
Epigenetic derep: 3%[10.1 µM]
